Compound activity (PubChem BioAssay)
The list is not random: actives were taken first. Their share in the collection is about 7.4%.
NPC1 promoter act: qHTS Assay for NPC1 Promoter Activators; Huh7 NPC1 promoter luciferase reporter, 24 h; Potency, µM (series often up to 9.22 µM), without a hit: top-dose activation, actives largely listed as activators; actives 2.4% (n = 320,000); further: % of control where 0% means no effect; nearly all actives have a fitted effect of over 60% in size
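Huh7 reporter cells (NPC1 promoter driving luciferase) are dosed with compound for 24 h at 37 °C, 5% CO2; luciferase detection reagent is then added and luminescence measured after 10 min at ambient temperature.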
ELG1 genotox: qHTS screen for small molecules that induce genotoxicity in human embryonic kidney (HEK293T) cells expressing luciferase-tagged ELG1; HEK293T ELG1-luciferase reporter, luminescence, 16 h; Potency, µM (doses to about 46 µM), without a hit: top-dose activity change, positive = activation, usual class: activators; actives 1.3% (n = 330,000); AID 504466, 2011; further: % of control where 0% means no effect; nearly all actives have a fitted effect of over 60% in size
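Reporter readout depends on ELG1 protein level, which increases with genetic stress. After 16 hr compound exposure at 37 °C, luciferase activity was quantified using ONE-Glo.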
Rab9 prom act: qHTS Assay for Rab9 Promoter Activators; Potency, µM (doses to about 9.22 µM), inactives show top-dose activation, negative = inhibition, actives largely listed as activators; Huh7 Rab9 promoter-luciferase reporter, luminescence, 24 h; actives 2.8% (n = 320,000); further: % of control where 0% means no effect; nearly all actives have a fitted effect of over 60% in size
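Measured in stably transfected Huh7 cells bearing a Rab9 promoter–luciferase construct: 24 h compound treatment at 37 °C, followed by luminescence detection.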
SMN2 splice up: qHTS Assay for Enhancers of SMN2 Splice Variant Expression; HEK293 SMN2-luciferase splicing reporter, luminescence, 30-36 h; Potency, µM (top dose mostly 46.1 µM), for inactives: top-dose activity change, positive = activation, usual class: activators; actives 2.8% (n = 210,000); further: % of control where 0% means no effect; nearly all actives have a fitted effect of over 55% in size
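HEK293 cells carry an SMN2 […]–luciferase reporter in which exon 7 inclusion puts luciferase in frame. Cells were plated 10-12 h before compound addition, then incubated 30-36 h at 37C. ONE-Glo luminescence was read; sodium butyrate at 4.5 mM final served as control.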
FLuc counter: qHTS profiling assay for firefly luciferase inhibitor/activator using purifed enzyme and Km concentrations of substrates (counterscreen for miR-21 project); actives 6.9% (n = 360,000); Luciferin 4-monooxygenase (Photinus pyralis), P08659; purified FLuc, Km substrates, luminescence inhibition; Potency, µM (titrated, usually from 57.5 µM), inactives show at the highest dose activity change, negative = inhibition, usual class: inhibitors;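 further: plate controls were vehicle for no effect and reference inhibitor for full effect; nearly all actives have a fitted effect of over 55% in size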
Target sequence (P08659 whole entry, looked up): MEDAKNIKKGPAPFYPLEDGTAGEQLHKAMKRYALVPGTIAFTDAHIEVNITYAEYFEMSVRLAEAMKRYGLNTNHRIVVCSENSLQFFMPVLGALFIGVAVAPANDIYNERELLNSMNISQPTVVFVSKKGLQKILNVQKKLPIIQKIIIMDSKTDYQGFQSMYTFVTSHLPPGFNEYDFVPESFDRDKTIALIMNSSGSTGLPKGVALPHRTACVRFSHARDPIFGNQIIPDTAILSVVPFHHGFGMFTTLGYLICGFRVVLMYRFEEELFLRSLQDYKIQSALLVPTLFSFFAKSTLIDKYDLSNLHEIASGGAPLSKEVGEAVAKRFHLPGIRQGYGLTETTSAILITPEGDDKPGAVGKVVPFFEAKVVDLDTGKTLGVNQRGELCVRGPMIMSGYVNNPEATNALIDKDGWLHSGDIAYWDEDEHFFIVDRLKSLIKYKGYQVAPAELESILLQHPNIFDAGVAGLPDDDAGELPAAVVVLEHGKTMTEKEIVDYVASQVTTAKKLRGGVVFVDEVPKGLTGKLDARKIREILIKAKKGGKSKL
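Purified P. pyralis luciferase (10nM final) with 10uM D-luciferin and 10uM ATP (Km levels) in 50mM Tris acetate pH 7.5, 10mM Mg acetate, 0.01% Tween-20, 0.05% BSA; qHTS 6-point titration, ~60 µM downward; luminescence read.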
KinaseGlo FLuc: Counterscreen for Luciferase (Kinase-Glo TM) Inhibition; Luciferin 4-monooxygenase (Photuris pensylvanica), Q27757; Kinase-Glo luciferase, ATP luminescence, 8 min; Potency, µM (titrated, usually from 38.3 µM), inactives show at the highest dose activity change, negative = inhibition, actives largely listed as inhibitors; actives 0.28% (n = 200,000); further: on the % scale 0 is the no-effect control and ±100 the full control effect; nearly all actives have a fitted effect of over 60% in size
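Substrate mix (final 50 mM imidazole pH 7.2, 50 mM KCl, 7 mM MgCl2, 10 uM ATP, 0.01% Tween 20, 0.05% BSA) plus pin-tool compound, then Kinase-Glo detection mix; 8 min ambient, luminescence read.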
* hit, by the source's call; ? = inconclusive; . = no result given; [ ] = remark or other dose. The call rests on the fitted dose curve; in most records, active means well fitted curve in the direction sought with a large enough effect; inconclusive means small, poorly fitted or top-dose-only effect, or another doubt; inactive means no such curve, though single readings can be large; an effect the other way counts as inactive or inconclusive. Potency means the concentration at half of the fitted maximal effect.

SMILES	NPC1 promoter act	ELG1 genotox	Rab9 prom act	SMN2 splice up	FLuc counter	KinaseGlo FLuc
COc1cc(/C=N/Nc2nn3cnnc3c3ccccc23)ccc1O	13.6%	0.8%	7.8%	10.0%	2.69µM*	12.6µM*
CCOC(=O)N/N=C\c1ccccc1OC/C=C/c1ccccc1	?	?	24.3%	.	4.26µM*	.
Cc1c(OCC(=O)Nc2cccnc2)ccc2c3c(c(=O)oc12)CCC3	29.9%	12.8%	28.0%	.	19µM*	.
CC(=Nc1ccc(O)cc1)c1sc2ccccc2c1O	1.78µM*	4.61µM*	1.12µM*	10µM*	2.39µM*	-1.5%
CC(=O)Nc1nc(C2COc3ccccc3O2)cs1 (configuration not stated)	1.26µM*	0.651µM*	0.562µM*	3.98µM*	4.78µM*	-0.5%
O=C(Nc1nc2c(Cl)cccc2s1)c1ccc([N+](=O)[O-])o1	-1.9%	-12.1%	9.3%	.	?	.
Cc1ccc(Nc2nnc(SC(C)C(=O)Nc3c(C)n(C)n(-c4ccccc4)c3=O)s2)cc1 (configuration not stated)	-1.0%	-0.2%	0.3%	5.5%	10.7µM*	-2.5%
COc1cccc2cc(C(=O)Nc3cccc(C)n3)c(=O)oc12	22.4%	2.31µM*	?	-8.3%	0.213µM*	-1.7%
COc1ccc(-c2csc(NC(=O)CSCC(=O)Nc3cc(C)on3)n2)cc1	8.3%	0.6%	1.3%	.	?	.
COc1ccc2c(c1)c1c(c(=O)n(CCc3ccccc3)c(=O)n1Cc1cccc(F)c1)n2C	.	.	.	.	-0.1%	.
CCC(=O)Nc1cccc(NC(=O)c2ccc(C)cc2Cl)c1	21.0%	3.7%	?	28.2%	19µM*	-5.1%
CC1(C)CC(=O)C(C(c2ccncc2)C2C(=O)CC(C)(C)CC2=O)C(=O)C1	1.6%	-0.4%	-2.3%	-3.0%	1.6%	-3.1%
CCOc1nc(-c2ccccc2)ccc1-c1noc(-c2ccc(C)cc2)n1	.	.	.	-17.7%	-17.3%	.
CC(=O)COc1ccc2cc(-c3ccccc3)c(=O)oc2c1	1.12µM*	?	1µM*	.	?	.
O=C1c2ccccc2C(=O)N1Cc1nc(-c2ccccn2)no1	.	.	.	-12.9%	-14.8%	1.1%
O=C(O)CCC(=O)c1ccc(-c2ccccc2)cc1	24.9%	8.8%	?	29.3%	8.49µM*	-5.9%
CCC(C)[C@H](NC(=O)N1CC(=O)Nc2ccccc21)C(=O)N[C@@H](C(=O)O)c1ccccc1 (some centres not stated)	-3.1%	6.8%	-3.5%	.	1.7%	.
CC/C(C)=N/Nc1nc(-c2cc3cccc(OC)c3oc2=O)cs1	2.24µM*	?	1.78µM*	.	8.49µM*	.
Cc1nn(-c2cccc(C(F)(F)F)c2)c(Cl)c1/C=N/Nc1cccc(C(=O)O)c1	0.112µM*	0.411µM*	0.1µM*	0.398µM*	1.51µM*	1.6%
COc1ccc(N2C(=O)CSC23CCCCC3)cc1	-3.8%	0.9%	12.8%	-2.8%	-1.8%	1.0%
O=C(Cc1ccc(F)cc1)Nc1nccs1	-0.7%	-10.6%	4.4%	.	-1.3%	.
CC(C)(C)NC(=O)c1ccccc1-c1nc2ccccc2s1	-2.7%	-2.8%	-4.7%	.	-4.2%	.
c1ccc2sc(SSc3nc4ccccc4s3)nc2c1	.	.	.	0.8%	.	.
CCOC(=O)Nc1cccc(C(=O)O)c1	?	7.1%	?	12.6µM*	-18.8%	-3.7%
CC(=O)N1CCN(C(=O)CNC(=O)c2cccs2)CC1	0.2%	-1.7%	-3.4%	.	.	.
O=[N+]([O-])c1ccc(N/N=C/c2ccccc2O)cc1	-7.4%	?	19.7%	.	15.1µM*	.
